Assay in all cases: NCI-60 one-dose screen, 48 h (100 = growth as untreated, 0 = no growth, -100 = all killed)
In assay [1] the test system is EKVX NSCLC. To be noted: 10 µM unless noted.
The test system of assay [2] is SN12C renal. To be noted: 10 µM unless noted.
Assay [3] concerns UO-31 renal. Conditions: 10 µM unless noted.
Assay [4] relates to TK-10 renal. To be noted: 10 µM unless noted.
The test system of assay [5] is CAKI-1 renal. To be noted: 10 µM unless noted.
For assay [6], the system named is CCRF-CEM leukemia. To be noted: 10 µM unless noted.
Assay [7] concerns MOLT-4 leukemia. To be noted: 10 µM unless noted.
Assay [8] concerns SR leukemia. To be noted: 10 µM unless noted.
In assay [9] the test system is RPMI-8226 leukemia. To be noted: 10 µM unless noted.
Assay [10] relates to OVCAR-8 ovarian. Conditions: 10 µM unless noted.
Assay [11] deals with OVCAR-5 ovarian. Conditions: 10 µM unless noted.
In assay [12] the test system is OVCAR-4 ovarian. To be noted: 10 µM unless noted.
Assay [13] relates to SK-OV-3 ovarian. To be noted: 10 µM unless noted.
Assay [14] concerns IGROV1 ovarian. To be noted: 10 µM unless noted.
Assay [15] has as its system OVCAR-3 ovarian. Conditions: 10 µM unless noted.
In assay [16] the test system is NCI/ADR-RES ovarian. Conditions: 10 µM unless noted.
Assay [17] concerns ACHN renal. To be noted: 10 µM unless noted.
Assay [18] has as its system A498 renal. To be noted: 10 µM unless noted.
The test system of assay [19] is HS 578T breast. To be noted: 10 µM.

This is part of a sample that, as a whole, favours compounds with a hit. Of some 83,000 tested, about 20% had one in any assay.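 Treatment: one concentration, 48 hours, 96-well format. Scoring: percent growth, with anything below 10 considered active.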 A number with no mark means an inactive call. Activity calls are given as the source filed them.

As for `COc1cc2nccc(Oc3ccc(NC(=O)C4(C(=O)Nc5ccc(F)cc5)CC4)cc3)c2cc1OC`, the growth is 23.4% in assay [1]; 9.57% (active) in assay [2]; -19.2% (active) in [3]; 15.1% in [4]; -14.9% (active) in assay [5]; 19.1% in assay [6]. The growth is 11.6% in assay [7]; 0.0186% (active) in [8]; 26.4% in assay [9]; 19.8% in assay [10]; 9.6% (active) in [11]; 26.3% in [12]. For the same compound, the growth was -15.1% (active) in assay [13], -15.9% (active) in [14], 41.2% in assay [15] and 13.8% in [16].

Turning to `Cc1nc(N)sc1-c1ccnc(Nc2ccc(N3CCOCC3)cc2)n1`, the growth is 71.7% in assay [1]; 49.8% in assay [2]; 19.7% in assay [3]; 39.9% in [4]; 29.7% in assay [17]; 20.8% in assay [5]. The growth in assay [6] was 23%; in [7] it was 13.8%; in [8] it was 2.59% (active); in assay [9], 31.4%; in [10], 34.2%; in [11] it was 42.8%. In addition, the growth was 53.7% in assay [12]; 8.94% (active) in assay [13]; 12.3% in assay [14]; 59.6% in assay [15]; 61.4% in [16].

For `Cc1cccc(C)c1N1C(c2ccccc2)=NNC12C=CC(=O)c1c(O)cccc12` (configuration not stated), the growth in assay [1] is 91.3%; in assay [2], 72.5%; in assay [3] it was 48.4%; in assay [4], 111%; in [17], 88.6%; in assay [5], 101%. Besides, the growth in assay [6] is 95.9%; in [7], 76.9%; in [8] it was 56.9%; in [9] it was 75.6%; in [10], 69.6%; in [11], 90.8%. The growth in [12] is 70.5%; in [13], 86%; in [14], 83.3%; in [15] it was 51.7%; in assay [16], 70.3%.

On to `Cc1[nH]c(/C=C2\C(=O)Nc3ccc(F)cc32)c(C)c1C(=O)NC[C@H](O)CN1CCOCC1`, for which the growth in assay [1] was 44.9%; in assay [2], 27.6%; in [3], -1.44% (active); in [4], 50.1%; in assay [5] it was 4.97% (active); in assay [18] it was 30.5%. For the same compound, the growth in [6] was 33%; in assay [7], 15.7%; in [8], -2.38% (active); in assay [9], 49.4%; in assay [10] it was 42.6%; in assay [11] it was 15.1%. In addition, the growth in assay [12] is 50.6%; in assay [13], 3.3% (active); in assay [14], 19.6%; in assay [15], 70.3%; in [16], 64.7%.

For `Cn1cnc2c(F)c(Nc3ccc(Br)cc3Cl)c(C(=O)NOCCO)cc21`, the growth in assay [1] is 54.4%; in assay [2], 65.9%; in assay [3] it was 40.9%; in assay [4], 33.7%; in assay [5] it was 40.2%; in assay [18], -37% (active). In addition, the growth was 95.8% in [6]; 92.2% in [7]; 75% in [8]; 66.4% in assay [10]; 7.92% (active) in [11]; 65.5% in assay [12]. The growth in assay [13] was 51.5%; in [14], 25.3%; in assay [15], 106%; in assay [16], 68.6%.

On to `CS(=O)(=O)N1CCN(Cc2cc3nc(-c4cccc5[nH]ncc45)nc(N4CCOCC4)c3s2)CC1`, for which the growth in assay [1] was 19.9%; in assay [2], 17.2%; in assay [3], -14.7% (active); in assay [4], 0.78% (active); in assay [17], 6.84% (active); in [5], 7.35% (active). Besides, the growth in assay [6] was 36.3%; in assay [7] it was 12.3%; in assay [8], 18.6%; in [10], 27%; in assay [11] it was 20.5%; in assay [12], 47.8%. The growth in assay [13] was -18.4% (active); in assay [14] it was -28.4% (active); in assay [15] it was 14.5%; in assay [16], 32.1%.

`CCOC(=O)c1sc(NC(=O)COc2ccc(/C=C3\Cc4ccc(Cl)cc4C3=O)cc2)nc1C`: the growth in assay [1] is 111%; in assay [2], 102%; in assay [3], -77.3% (active); in assay [4] it was 149%; in assay [5], 96.1%; in assay [18], 143%. In addition, the growth in [6] is 101%; in assay [7], 60.6%; in assay [8] it was 103%; in assay [9], 96.1%; in assay [11] it was 111%; in assay [12] it was 112%. The growth was 110% in [13], 113% in assay [15], 116% in assay [19] and 93.9% in [16].

With `CCCCCCCC12Cc3ccccc3C1=Nc1c(c3ccccc3n1C)C2=O` (configuration not stated), the growth is 98.8% in [1]; 92.1% in assay [2]; 57.5% in assay [3]; 102% in [4]; 79.7% in assay [5]; 83.6% in assay [6]. Besides, the growth in assay [7] is 78.3%; in assay [8], 82.6%; in assay [10], 85.2%; in assay [11], 86.5%; in [12] it was 97.4%; in [13], 81.6%. Besides, the results for the growth in assay [14], in assay [15] and in assay [16] were 69.5%, 92.9% and 94.2%, respectively.

In the case of `CCCCOc1nc2cc(Cl)ccc2cc1/C=C/c1cc(/C=C/c2cc3ccc(Cl)cc3nc2OCCCC)n(-c2ccccc2)n1`, the growth was 113% in assay [1]; 94% in [2]; 89.9% in assay [3]; 91.4% in [4]; 78.5% in assay [5]; 97.9% in [18]. Further, the growth in assay [6] was 98.9%; in assay [7], 84.8%; in [8], 73%; in [9], 111%; in assay [10], 77.8%; in assay [11], 107%. Also, the growth is 111% in assay [12]; 51.5% in assay [13]; 89.3% in assay [14]; 103% in assay [15]; 93.2% in [16].
